Tau ThT inhib: qHTS for Inhibitors of Tau Fibril Formation, Thioflavin T Binding; Microtubule-associated protein tau (Homo sapiens), P10636; recombinant tau K18 P301L, heparin-induced fibrillization, ThT fluorescence; Potency, µM (top dose mostly 57.4 µM), actives largely listed as inhibitors; hit rate 2.1% among 270,000; AID 1460, 2008; further: nearly all actives have a fitted effect of over 55% in size
Target sequence (P10636 561-689 P618L limits assumed): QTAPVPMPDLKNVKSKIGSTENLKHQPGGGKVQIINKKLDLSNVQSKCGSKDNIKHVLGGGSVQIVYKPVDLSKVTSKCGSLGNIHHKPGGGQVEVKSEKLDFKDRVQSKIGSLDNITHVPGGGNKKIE
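Aggregation was driven by heparin (20 uM final) acting on recombinant tau […] bearing P301L in 100 mM sodium acetate pH 7; fibrils were detected with Thioflavin T.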
TRb-SRC2 inh: qHTS for Inhibitors of the Interaction of Thyroid Hormone Receptor and Steroid Receptor Coregulator 2. Potency, µM (series often up to 106 µM), hits mostly inhibitors. hit rate 0.065% among 280,000. AID 1469, 2008. TRbeta-SRC2 peptide binding, fluorescence polarization; receptor liganded with 1 µM T3. Thyroid hormone receptor beta (Homo sapiens), P10828; further: nearly all actives have a fitted effect of over 50% in size
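Human TRb LBD (0.6 uM) plus Texas Red-labeled SRC2 peptide (20 nM), 1uM T3, 5% DMSO, 5 hr at ambient temperature. Decreased polarization (555/632 nm) flags inhibition; data normalized to free and bound peptide controls.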
Tau fluor counter: Counterscreen qHTS for Inhibitors of Tau Fibril Formation, Fluorescence Polarization; AID 1463, 2008; tau K18 P301L (four-repeat tau fragment) Alexa594 fluorescence, heparin fibrillization; hit rate 0.93% among 280,000; Potency, µM (top dose mostly 57.7 µM); further: nearly all actives have a fitted effect of over 55% in size
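Human K18 P301L tau (15 uM unlabeled plus 0.24 uM Alexa 594-labeled, final) in 100 mM sodium acetate pH 7 was mixed with compound and 20 uM heparin and incubated 6 hr at 37 C.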
Tau FP inhib: qHTS for Inhibitors of Tau Fibril Formation, Fluorescence Polarization; Microtubule-associated protein tau (Homo sapiens), P10636; K18 P301L tau heparin fibrillization, Alexa594 FP, 6 h; Potency, µM (doses to about 57.7 µM), hits mostly inhibitors; hit rate 0.39% among 280,000; AID 1468, 2008; further: nearly all actives have a fitted effect of over 55% in size
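Human K18 P301L fragment (15 uM unlabeled plus 0.24 uM Alexa 594-labeled) in 100 mM sodium acetate pH 7 with compound, aggregation induced by 20 uM heparin for 6 hr at 37 C. ThT (30 uM) added for 1 hr, then Alexa 594 FP read.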
TR SRC2 fluor cs: Total Fluorescence Counterscreen for Inhibitors of the Interaction of Thyroid Hormone Receptor and Steroid Receptor Coregulator 2 | AID 1479, 2009 | Potency, µM (doses to about 106 µM) | TRb/SRC2 Texas Red total fluorescence interference | hit rate 0.29% among 280,000; active means well fitted curve in either direction with a large enough effect; inconclusive means small, poorly fitted or top-dose-only effect
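Human TRβ ligand-binding domain (0.6 uM) and Texas Red SRC2 peptide (20 nM) in Tris buffer with 1 uM T3 and 5% DMSO were incubated with pinned compound for 5 hr at ambient temperature. Total fluorescence was computed as S + 2P (555/632 nm).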
Each line names hits and unclear results; the compound was inactive in the other large screens; [ ] = another dose, or the depositor's remark. Compounds with a hit are over-represented: about 3% of the library has one in this group of screens. Unless noted, the call rests on the fitted dose curve; in most records, active means well fitted curve in the direction sought with a large enough effect; inconclusive means small, poorly fitted or top-dose-only effect, or another doubt; inactive means no such curve, though single readings can be large; an effect the other way counts as inactive or inconclusive.

Oc1ccc(-c2csc(-c3ccccc3)n2)cc1O	Tau ThT inhib 10µM, Tau fluor counter 15.8µM[quencher]
CC(=O)c1cccc(NC(=O)CN2C(=O)CC(c3ccc(C)cc3C)=Nc3ccccc32)c1	Tau fluor counter inconclusive
O=C(O)CCC/C=C\C[C@@H]1[C@@H](CC[C@@H](O)CCc2ccccc2)[C@H](O)C[C@@H]1O	none (no result: Tau ThT inhib, Tau fluor counter, Tau FP inhib)
O=C(Nc1ccccc1)Nc1cccc(Cl)c1	Tau fluor counter inconclusive, Tau FP inhib inconclusive
COc1cc(/C=N\Nc2nc3ccccc3o2)cc(OC)c1OC	Tau ThT inhib inconclusive
COc1ccccc1/C=C/C=C1N=C(/C=C/c2ccc(Cl)cc2)OC/1=O	Tau ThT inhib 13µM
COc1ccc(C#CC2C=CC(OC(C)=O)C(COC(C)=O)O2)cc1 (stereo unspecified)	none
COc1ccc(OC)c(N=c2oc3cc(O)ccc3cc2C(N)=O)c1	Tau ThT inhib 31.6µM, Tau fluor counter inconclusive, Tau FP inhib inconclusive
COc1ccc(OC)c(N=C2C(=O)Nc3ccccc32)c1	Tau ThT inhib inconclusive
Cc1ccc(C2CC(=O)N3CN(c4ccc(Br)cc4)CSC3=C2C#N)o1 (stereo unspecified)	Tau ThT inhib inconclusive, Tau FP inhib inconclusive
C/C(=N\Nc1ccc([N+](=O)[O-])cc1)c1ccc(C#N)cc1	Tau ThT inhib inconclusive, TRb-SRC2 inh inconclusive, Tau fluor counter inconclusive, TR SRC2 fluor cs inconclusive
CSCC[C@H](NC(=O)[C@H](CCCNC(=N)N)NC(=O)[C@H](Cc1ccc(O)cc1)NC(=O)[C@@H]1CCCN1C(=O)CNC(=O)[C@H](CCC(=O)O)NC(=O)[C@H](CC(=O)O)NC(=O)[C@H](CCCCN)NC(=O)[C@H](CCCCN)NC(=O)[C@H](CCC(=O)O)NC(=O)[C@H](C)N)C(=O)N[C@@H](CCC(=O)O)C(=O)N[C@@H](Cc1cnc[nH]1)C(=O)N[C@@H](Cc1ccccc1)C(=O)N[C@@H](CCCNC(=N)N)C(=O)N[C@@H](Cc1c[nH]c2ccccc12)C(=O)NCC(=O)N[C@@H](CO)C(=O)N1CCC[C@H]1C(=O)N1CCC[C@H]1C(=O)N[C@@H](CCCCN)C(=O)N[C@@H](CC(=O)O)C(=O)O	none (no result: Tau ThT inhib, Tau fluor counter, Tau FP inhib)
Cc1ccc(/C=C2\SC(=S)N(/N=C/c3cc([N+](=O)[O-])ccc3O)C2=O)o1	Tau ThT inhib 18µM, Tau fluor counter inconclusive, Tau FP inhib inconclusive
CCOC(=O)C1=C(CC)Nc2ccccc2N=C1NC(=O)Nc1ccc(Cl)c(Cl)c1	Tau ThT inhib inconclusive, Tau fluor counter inconclusive, Tau FP inhib 13µM
COc1ccc(C(=O)/C=C/c2ccc(OC)c(O)c2)c(F)c1	none
CCN(CC)c1ccc(/C=N/NS(=O)(=O)c2ccc(C)c([N+](=O)[O-])c2)cc1	Tau ThT inhib inconclusive, Tau fluor counter inconclusive
COc1cccc([C@@H]2Oc3ccc(OC)cc3C[C@H]2OC(=O)N[C@H]2CCCc3ccccc32)c1	none
Nc1ccccc1C(=O)/C=C\c1ccc2c(c1)OCO2	Tau ThT inhib 1.3µM, Tau fluor counter inconclusive
COc1ccc(CS(=O)(=O)/C(Cl)=C(/Cl)C(=O)Nc2ccc(OC)nc2)cc1	Tau ThT inhib 7.9µM, Tau FP inhib inconclusive
COC(=O)C1=C(C)N(c2ccc(Cl)cc2)/C(=C/c2ccc(O)cc2)C1=O	Tau ThT inhib inconclusive
COc1cc([N+](=O)[O-])cc(/C=N/NC(=O)c2cncc(Br)c2)c1O	Tau ThT inhib 12.6µM
CCOC(=O)c1sc2cc([N+](=O)[O-])cc(SCC(=O)OC)c2c1N	Tau ThT inhib 7.08µM, Tau fluor counter inconclusive
Cc1ccc(O)c(-c2n[nH]c3c2C(c2ccccc2F)N(Cc2ccco2)C3=O)c1 (stereo unspecified)	Tau ThT inhib inconclusive, Tau fluor counter inconclusive
Cc1oc(=O)c(NC(=O)c2ccccc2)cc1C(=O)c1ccccc1	Tau ThT inhib 25.1µM, Tau FP inhib inconclusive
CCCCn1c(NC(=O)c2ccco2)c(S(=O)(=O)c2ccc(C)cc2)c2nc3ccccc3nc21	Tau ThT inhib 16µM, Tau fluor counter inconclusive, Tau FP inhib inconclusive
COc1ccc(/C=C/C(=O)CC(=O)/C=C/c2cccc(O)c2OC)cc1O	Tau ThT inhib 1.26µM, TRb-SRC2 inh inconclusive, Tau fluor counter 8.91µM[quencher], TR SRC2 fluor cs inconclusive
O=C1NN(c2ccc(F)cc2)C(=O)/C1=C\C=C\c1ccco1	Tau ThT inhib 13µM, Tau fluor counter inconclusive, Tau FP inhib inconclusive
S=C(Nc1ccc(Cl)cc1)Nc1cccc2cnccc12	Tau ThT inhib 25.1µM, Tau fluor counter inconclusive, Tau FP inhib inconclusive
CCOC(=O)N1CCN(c2c(NCCc3ccccc3)c(=O)c2=O)CC1	none
O=[N+]([O-])c1ccc(N2CCN(C(=S)Nc3cccc(F)c3)CC2)cc1	Tau ThT inhib 15.8µM, Tau fluor counter inconclusive
N#C/C(=C/c1ccc(Br)o1)C(N)=S	Tau ThT inhib 18µM, Tau fluor counter 28µM[quencher]
O=C1C(Cl)=C(N2CCOCC2)C(=O)N1c1ccccc1Cl	Tau ThT inhib 14µM, Tau fluor counter inconclusive, Tau FP inhib 20µM

Source: PubChem BioAssay
